The sequences below were run against PUM1 PUF domain R4-NRG (Homo sapiens, UniProt Q14671 828-1176, H972R;Q975G) (assay: yeast three-hybrid, YBZ-1, SC-Leu-His + 0.5 mM 3-AT, 4 days). Conditions: tags: N-Gal4 AD-HA kept; label: inside an RPR1-promoter hybrid RNA with tandem MS2 sites; ssRNA.
Summary of the method: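 Pumilio-1 PUF domain libraries, randomized (NNK) at the three base-contacting residues of each repeat, were co-expressed with matching RNA elements from a centromeric plasmid in strain YBZ-1 (LexA–MS2 coat fusion, HIS3 reporter). Transformants were plated on SC-Leu (input) and SC-Leu-His + 0.5 mM 3-AT (selection) for four days, and repeat regions were PCR-amplified and Illumina-sequenced. The interaction score is the log2 change in variant frequency from input to selection, with pseudocount 1 where absent.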
With “GGCUAGAACUAGUGGAUCCCCCGGCGCCCGGCGGCUCGAGCCCGGGUAAGUGUACAUAGUCUGCAUGCCGCCGGGCGCCAUGCCUGCAGGUCGACUCUAGAAAACAUG” the binding signal was 0.43 log2 enrichment (interaction score).
In the case of “GGCUAGAACUAGUGGAUCCCCCGGCGCCCGGCGGCUCGAGCCCGGGUAAGUGUAUAUAGUCUGCAUGCCGCCGGGCGCCAUGCCUGCAGGUCGACUCUAGAAAACAUG”, the binding signal is reported as 2.73 log2 enrichment (interaction score).
“GGCUAGAACUAGUGGAUCCCCCGGCGCCCGGCGGCUCGAGCCCGGGUAAGUGUAAAUAGUCUGCAUGCCGCCGGGCGCCAUGCCUGCAGGUCGACUCUAGAAAACAUG” was tested, and the binding signal was 3.35 log2 enrichment (interaction score).

Reference: publication PMC8384837, “Expanding the binding specificity for RNA recognition by a PUF domain”
